Source: PubChem (National Center for Advancing Translational Sciences (NCATS))
HP1b chromo inh – inhibitors of HP1-beta chromodomain binding to methylated histone tails; P83916; AlphaScreen HP1-beta / biotin-H3K9me3 peptide binding; Potency, µM (top dose mostly 114 µM), without a hit: top-dose activity change, negative = inhibition, usual class: inhibitors; 390,000 tested, 0.56% active; further: potency means the concentration at half of the fitted maximal effect; nearly all actives have a fitted effect of over 70% in size
Target sequence (P83916 whole entry, looked up): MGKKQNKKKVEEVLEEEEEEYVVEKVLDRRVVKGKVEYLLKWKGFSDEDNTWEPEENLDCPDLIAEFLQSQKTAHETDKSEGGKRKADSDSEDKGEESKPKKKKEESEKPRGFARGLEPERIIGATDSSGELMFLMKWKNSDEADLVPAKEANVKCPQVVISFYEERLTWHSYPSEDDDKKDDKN
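Compound inhibition of the preformed complex between 50 nM HP1-beta and 50 nM biotinylated H3K9me3 peptide was read by AlphaScreen. Buffer was PBS pH 7.4 with 0.01% Tween-20. Incubations ran 30 min at room temperature, with 10 ug/mL donor/acceptor beads.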
G9a inh – blocks human histone lysine methyltransferase G9a; Q96KQ7; G9a H3K9 monomethylation, AlphaScreen, 2 h; Potency, µM (series often up to 102 µM), without a hit: at the top dose activity, negative = inhibition, usual class: inhibitors; 350,000 tested, 8.8% active; further: potency means the concentration at half of the fitted maximal effect; on the % scale 0 is the no-effect control and ±100 the full control effect; nearly all actives have a fitted effect of over 75% in size
Target sequence (Q96KQ7 913-1193 limits assumed): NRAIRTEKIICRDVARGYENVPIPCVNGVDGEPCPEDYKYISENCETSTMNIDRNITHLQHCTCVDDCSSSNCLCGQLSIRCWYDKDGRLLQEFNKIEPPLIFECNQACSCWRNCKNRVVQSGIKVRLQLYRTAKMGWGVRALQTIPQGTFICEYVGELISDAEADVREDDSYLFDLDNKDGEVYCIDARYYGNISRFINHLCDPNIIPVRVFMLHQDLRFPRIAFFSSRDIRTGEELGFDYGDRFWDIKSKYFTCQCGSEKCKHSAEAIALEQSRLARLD
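Readings reflect AlphaScreen signal from monomethyl-H3K9 antibody detection. HMT at 20 nM; substrate b-H3K9 500 nM; cofactor SAM 20 uM; 2 h RT reaction; compounds tested as titrations in qHTS with 15 min preincubation.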
JMJD2A Tudor inh – blocks the human JMJD2A Tudor domain; AlphaScreen JMJD2A-Tudor / H3K4me3 peptide binding; Potency, µM (top dose mostly 114 µM), for inactives: at the top dose activity change, negative = inhibition, most hits filed as inhibitors; 390,000 tested, 4.4% active; AID 504339; further: potency means the concentration at half of the fitted maximal effect; on the % scale 0 is the no-effect control and ±100 the full control effect; nearly all actives have a fitted effect of over 50% in size
Six1-Eya2 blk – Six1/Eya2 interaction inhibition; Q15475+O00167; AlphaScreen GST-Six1/His-Eya2 binding, biochemical; stronger effect = lower value; activity change, % (test concentration not listed); 360,000 tested, 0.56% active; in the data active means activity change below about -65%; inconclusive means mostly about -30% to -63%; further: on the % scale 0 is the no-effect control and ±100 the full control effect
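AlphaScreen with GST-Six1 and His-Eya2 (5X mix: 250 nM and 500 nM), glutathione donor and nickel acceptor beads; buffer 50 mM Tris pH 8.0, 300 mM NaCl, 1 mM TCEP; 1 h at 37 C in the dark.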
CtBP-E1A inh – CtBP/E1A binding inhibition; AlphaScreen GST-E1A/His-CtBP binding, 1536-well; stronger effect = lower value; activity change, % (test concentration not listed); 340,000 tested, 0.49% active; AID 651724; in the data active means activity change below about -65%; inconclusive means mostly about -30% to -63%; further: on the % scale 0 is the no-effect control and ±100 the full control effect
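In 5 uL wells, 23 nL compound meets equimolar GST-E1A and His-CtBP (5X stock 125 nM each) for 2 h, 37 °C. Beads (5X, 50 ug/mL) then 1 h, 37 °C, dark.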
BAZ2B block – BAZ2B (human) inhibition; Q9UIF8; AID 504333; Potency, µM (top dose mostly 114 µM), for inactives: at the highest dose activity change, negative = inhibition, actives largely listed as inhibitors; AlphaScreen BAZ2B-H3K14Ac peptide displacement; 360,000 tested, 4.4% active; further: potency means the concentration at half of the fitted maximal effect; on the % scale 0 is the no-effect control and ±100 the full control effect; nearly all actives have a fitted effect of over 60% in size
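AlphaScreen displacement of biotin-H3(5-23)K14Ac peptide (50 nM final) from BAZ2B (50 nM final) in PBS pH 7.4, 0.01% Tween-20; complex preformed 30 min RT, then compounds (top 110 uM) 30 min RT, beads 20 min dark.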
An asterisk follows results filed as active; ? = inconclusive; . = no result shown; [ ] = dose if it differs, or a comment. Hits are enriched below; roughly 10% of the tested compounds scored in any of these assays. Unless noted, the call rests on the fitted dose curve; in most records, active means well fitted inhibition curve with a large enough effect; inconclusive means small, poorly fitted or top-dose-only effect; inactive means no such curve, though single readings can be large or run the other way.

SMILES | HP1b chromo inh | G9a inh | JMJD2A Tudor inh | Six1-Eya2 blk | CtBP-E1A inh | BAZ2B block
COc1cccc2c1C1COC3C4CC(C(=O)O)C(C(C2)N13)N4C (stereo not drawn) | 22% | . | 13µM* | 2 | 0 | .
Cc1ccc(CC#N)c(-c2c(CC#N)ccc(C)c2C)c1C | . | . | . | 7 | 1 | .
CCOC(=O)c1cc(C)n(CC2CCC(C(=O)Nc3ccc(OC)cc3)CC2)c1C (stereo not drawn) | 50% | -1%[59 µM] | -4% | . | . | -20%
O=c1oc2ccccc2cc1-c1csc(NN=C2CCCC2)n1 | 46% | 5%[59 µM] | 1% | 21 | 22 | 2%
COC(=O)c1cnc2ccccc2n1 | 27% | -6%[59 µM] | -12% | 6 | 9 | 13%
CCOc1ccc(NC(C)=O)cc1 | 21% | 24%[21.5 µM] | -7% | -3 | 7 | 0%
Cc1ccc(S(=O)(=O)N2CCOCC2)cc1NC(=O)CN1CCN(c2ccc(O)cc2)CC1 | ? | ? | 25µM* | -16 | 7 | ?
O=C1[C@@H]2C[C@@H]3C[C@H]1C[C@@](O)(C3)C2 | . | -6%[12.7 µM] | . | . | . | .
COc1ccc(C(=O)NC(c2ccccc2Cl)c2cc(Cl)c3cccnc3c2O)cc1 (stereo not drawn) | 27% | 20%[59 µM] | ? | . | . | 9%
COc1cccc(/C=N/Nc2nnc(C)n2N)c1O | 42% | 14% | ? | -73* | -88* | 5%
CCOc1ccccc1NC(=O)C1CCN(S(=O)(=O)c2ccc3[nH]c4c(c3c2)CCCCC4)CC1 | 24% | -40%[59 µM] | -19% | . | . | -11%
COc1ccc(OC)c(NC(=O)CN(c2ccccc2OC)S(=O)(=O)c2ccc(C)cc2)c1 | 19% | ? | -14% | . | . | -18%
S=c1[nH]nc(-c2ccccc2)n1/N=C/C=C/c1ccco1 | -19% | 1.3µM* | 20µM* | -11 | -1 | ?
N#Cc1ccc(C(=O)Nc2nnc(-c3ccco3)o2)cc1 | 35% | -30% | 79µM* | -3 | -10 | 18µM*
CCc1nc(N2CCC(C)CC2)c2oc3ccccc3c2n1 | 65% | 40µM* | -1% | 14 | 12 | -2%
CCC(C(=O)Nc1ccccc1OC)n1nc(C)c2sc3ccccc3c2c1=O (stereo not drawn) | 41% | ? | -3% | . | . | 5%
COc1ccc(CN2CCC(N(CCc3ccccc3)Cc3ccccc3)CC2)c(OC)c1 | ? | ? | 3.2µM* | -21 | 7 | 40µM*
Brc1ccc2ncnc(NCc3ccco3)c2c1 | 21% | -34% | -3% | -5 | -2 | -39%
Cc1nn(-c2ccc(N3CCCC3)nn2)c(C)c1CCC(=O)N1CCN(c2ccc(F)cc2)CC1 | 110% | 10%[59 µM] | -15% | . | . | ?
CC(C)c1[nH]nc2c1C(c1ccc(OC(=O)c3ccco3)cc1)C(C#N)=C(N)O2 (stereo not drawn) | 12% | 50µM* | -31% | -7 | 12 | -29%
CC1=NN(c2ccccc2)C(=O)/C1=C\N1CC(C)OC(C)C1 (stereo not drawn) | 14% | 79µM* | -30% | -2 | -10 | ?
Cc1ccc(NC(=O)C2CCCN(S(=O)(=O)c3ccc4c(c3)oc(=O)n4C)C2)cc1Cl (stereo not drawn) | 27% | 1%[59 µM] | -12% | . | . | -5%
COCCOC(=O)/C(=C/c1ccc(OC(=O)c2ccccc2)cc1)C(C)=O | 36% | 50µM* | -6% | ? | 0 | -2%
CCOC(=O)c1ccc(NC(=O)c2cnn3c(=O)c4c(n(CC)c23)CCN(Cc2ccc(OC)cc2)C4)cc1 | 5%[57 µM] | 7%[59 µM] | -29% | . | . | -18%
O=C(c1ccncc1)N1CCN(C2CCCCC2)CC1 | ? | 16µM* | 1.1µM* | 14 | -1 | 50µM*
COc1ccc(NC2=C(NC(C)=O)C(=O)c3ccccc3C2=O)cc1 | ? | ? | -21% | -9 | -12 | ?
Cc1ccc2c(C)cc(=S)[nH]c2c1 | 33% | 50µM* | 0% | -5 | . | -18%
NC(=O)N/N=C/c1ccc(N2CCOCC2)s1 | 9% | 3.2µM* | -23% | -7 | -6 | -36%
